SENP8 block-1: human SENP8 protease inhibitors, primary screen, biochemical, fluorescence, Nedd8 protein substrate, uHTS; Sentrin-specific protease 8 (Homo sapiens), Q96LD8; recombinant SENP8; inhibition, % at 20 µM; actives 0.64% (n = 360,000); AID 602440, 2012; in the data active means inhibition mostly above about 40%, no sharp cut-off; inactive means mostly below about 27%
Target sequence (Q96LD8 whole entry, looked up): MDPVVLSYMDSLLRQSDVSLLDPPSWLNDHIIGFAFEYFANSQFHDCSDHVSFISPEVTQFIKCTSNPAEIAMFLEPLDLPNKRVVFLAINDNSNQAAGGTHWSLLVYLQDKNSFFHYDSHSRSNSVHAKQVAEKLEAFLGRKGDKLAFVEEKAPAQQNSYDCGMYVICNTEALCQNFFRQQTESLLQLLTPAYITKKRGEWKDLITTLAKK
SENP6 inh: SENP6 protease inhibitors, primary screen, biochemical, luminescence, uHTS | Sentrin-specific protease 6 (Homo sapiens), Q9GZR1 | Recombinant SENP6 catalytic domain, aminoluciferin luminescence | inhibition, % at 10 µM | actives 1.8% (n = 330,000) | AID 2599, 2010;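 active means inhibition above about 50% at the single tested dose, limit read from the data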;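 further: plate controls were DMSO wells with enzyme for no effect and DMSO wells lacking enzyme for full effect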
SENP7 inh: SENP7 protease inhibitors, primary screen, biochemical, luminescence, uHTS; recombinant SENP7, Z-RLRGG-aminoluciferin luminescence, 40 min; inhibition, % at 5 µM; actives 1.5% (n = 330,000);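 active means inhibition above about 50% at the single test dose, limit read from the data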;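 further: plate controls were DMSO with enzyme for no effect and no enzyme buffer wells for full effect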
Target sequence (Q9BQF6 706-1050 limits assumed): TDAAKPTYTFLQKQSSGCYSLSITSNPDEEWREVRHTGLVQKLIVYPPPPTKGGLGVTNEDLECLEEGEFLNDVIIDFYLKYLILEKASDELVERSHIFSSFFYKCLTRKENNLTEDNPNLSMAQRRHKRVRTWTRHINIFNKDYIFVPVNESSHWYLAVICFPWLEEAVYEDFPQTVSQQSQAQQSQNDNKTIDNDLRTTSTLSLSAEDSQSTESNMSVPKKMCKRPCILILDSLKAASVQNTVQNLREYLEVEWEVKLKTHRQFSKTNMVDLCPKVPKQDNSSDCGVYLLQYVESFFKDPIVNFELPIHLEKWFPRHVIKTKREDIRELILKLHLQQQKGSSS
HSP90 inh: HSP90 inhibitors, primary screen, cell lysate, luminescence; Heat shock protein HSP 90 (rabbit reticulocyte lysate; luciferase refolding); Rabbit reticulocyte lysate, luciferase refolding luminescence, 3 h; inhibition, % at 5.6 µM; actives 0.91% (n = 290,000); AID 1789, 2009;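 active means inhibition above the screen-wide mean plus 3 SD, computed separately per campaign, cut at about 16% in these data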;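 further: 0% = DMSO wells and 100% = 60 µM geldanamycin wells; inhibitors lower the luminescence because luciferase stays unfolded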
SENP8 block-2: SENP8 protease inhibitors, primary screen, biochemical, luminescence; Sentrin-specific protease 8 (Homo sapiens), Q96LD8; purified SENP8, Z-RLRGG-aminoluciferin cleavage; inhibition, % at 10 µM; actives 1.2% (n = 330,000); in the data active means inhibition above about 50%
SENP8 conf: SENP8 protease inhibitors, retest, confirmation, biochemical, luminescence, single concentration. shares compounds with SENP7 inh. Recombinant SENP8, Z-RLRGG-aminoluciferin luminescence, 60 min. inhibition, % at 12.5 µM. actives 40% (n = 6,200);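 active means mean inhibition across replicates above about 50%, limit read from the data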
SENP6 conf: SENP6 protease inhibitors, confirmation, biochemical, luminescence, single concentration; AID 488915, 2010; recombinant SENP6, Z-RLRGG-aminoluciferin luminescence; inhibition, % at 12.5 µM; actives 58% (n = 6,200); shares compounds with SENP7 inh
SENP7 conf: SENP7 protease inhibitors, retest, confirmation, biochemical, luminescence, single concentration | shares compounds with SENP7 inh | recombinant SENP7, Z-RLRGG-aminoluciferin luminescence, 40 min | inhibition, % at 12.5 µM | actives 69% (n = 6,200) | AID 488917, 2010
Casp3 select: caspase-3 protease inhibitors, confirmation, selectivity assay for SENP inhibitor project, biochemical, single concentration. inhibition, % at 12.5 µM. purified caspase-3, Z-DEVD-aminoluciferin luminescence, 60 min. actives 60% (n = 6,200). shares compounds with SENP7 inh. AID 488918, 2010;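 active means mean inhibition above about 50%, limit read from the data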;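 further: plate controls were enzyme with DMSO for no effect and wells without caspase-3 for full effect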
Luc interf: interferes with luciferase luminescence in SENP counter-screen; shares compounds with SENP7 inh; Pre-incubated SENP8/Z-RLRGG-aminoluciferin, luciferase luminescence interference; inhibition, % at 12.5 µM; actives 39% (n = 6,200); AID 488919;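 active means mean inhibition above about 50% when retested at one dose, limit read from the data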;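 further: plate controls were DMSO wells with completed reaction for no effect and substrate without enzyme for full effect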
An asterisk follows results filed as active; nt = not tested or not shown. Only some compounds are listed: those with a hit (about 2.8% of all), similar ones and a draw of the others.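 How the source made its calls, unless noted: active means mean inhibition above about 50% in the one-dose retest (limit read from the data); inactive means the rest.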

SMILES | SENP8 block-1 | SENP6 inh | SENP7 inh | HSP90 inh | SENP8 block-2 | SENP8 conf | SENP6 conf | SENP7 conf | Casp3 select | Luc interf
COc1cc(NC(c2ccccc2)c2ccccc2)cc(OC)c1OC | 19 | 12 | 6 | 5 | 7 | nt | nt | nt | nt | nt
COc1cccc(OCc2nc3ccccc3[nH]2)c1 | 25 | 67* | 74* | -1 | 65* | 73* | 72* | 93* | 86* | 75*
CCCc1[nH]n(-c2nc3ccccc3s2)c(=O)c1C=NCCN1CCOCC1 | 23 | 51* | 36 | -3 | 34 | 56* | 40 | 52* | 60* | 55*
O=C(O)c1ccc(N/C(=N\S(=O)(=O)c2ccc(Cl)cc2)c2ccccc2)cc1 | 16 | -21 | -4 | 6 | -9 | nt | nt | nt | nt | nt
O=C(Nc1cccc(-c2ccc(N3CCCCC3)nn2)c1)c1ccco1 | -11 | 76* | 73* | nt | 54* | 77* | 74* | 91* | 75* | 72*
Cc1ccc(/C=N/OC(=O)c2nn(C)cc2Cl)cc1 | 8 | 66* | 66* | -2 | 50* | -5 | 21 | 62* | 34 | 49
Cn1c2ccccc2c(=O)c2cc(C#CC3=CCCCC3)ccc21 | -498 | 39 | 0 | nt | 28 | nt | nt | nt | nt | nt
Cc1ccc(NC(=O)COc2ccc3c(c2)OCO3)c(Cl)c1 | 14 | 21 | 62* | nt | 0 | 12 | 6 | 7 | 4 | -2
Cc1ccccc1OCc1nc2ccccc2[nH]1 | 1 | 80* | 86* | 10 | 68* | 72* | 72* | 92* | 86* | 62*
CC(=O)c1sc(Nc2nc3ccc(F)cc3s2)nc1C | -307 | 81* | 30 | 2 | 53* | 12 | 72* | 90* | 48 | 13
Cc1ccc(NC(=O)C(C)C(=O)Nc2ccc(C)cc2)cc1 | 2 | -8 | -7 | 1 | 6 | nt | nt | nt | nt | nt
Cc1ccc(C(=O)/C=C/Nc2ccc3c(c2)OCO3)cc1 | -30 | 38 | 60* | 2 | -4 | 15 | 15 | 26 | 23 | 6
CCOc1ccccc1CN1CCN(Cc2cc(=O)c3ccccc3[nH]2)CC1CCO (stereo unspecified) | -3 | -14 | -4 | -2 | -6 | nt | nt | nt | nt | nt
NC(=O)c1ccsc1NC(=O)c1ccc2c(c1)CCCC2 | -178 | 96* | 99* | 11 | 96* | 97* | 97* | 101* | 96* | 67*
Nc1nccc(/C=C/c2ccc(Cl)cc2)n1 | -443 | 80* | 75* | -5 | 75* | 74* | 85* | 94* | 79* | 45
CCc1ccc(NC(=O)c2noc3c2CCC3)cc1 | 13 | 88* | 60* | 6 | 70* | 80* | 80* | 96* | 84* | 81*
O=C(Nc1ccccn1)c1ccc2ccccc2n1 | 10 | 90* | 89* | 5 | 80* | -4 | 85* | 97* | 86* | 85*
O=C(Cc1ccc(F)cc1)N1CCC2(CC1)NCCc1[nH]cnc12 | 2 | 1 | 16 | -7 | -5 | nt | nt | nt | nt | nt
CC(C)C(=O)Nc1ccc(NC(=S)NC(=O)c2cc3ccccc3o2)cc1 | 10 | -10 | -7 | 0 | -5 | nt | nt | nt | nt | nt
O=C(CCCN1C(=O)/C(=C/c2ccccc2Cl)SC1=S)N1CCOCC1 | 8 | 80* | 88* | 8 | 86* | 32 | 55* | 64* | 63* | 34
O=C1C(Nc2ccccc2)=C(N2CCCCC2)C(=O)c2ccccc21 | 83* | 86* | 61* | 2 | 59* | 63* | 79* | 58* | 95* | 6
Cc1cccc(OCCCC(=O)Nc2ccc(S(=O)(=O)Nc3onc(C)c3C)cc2)c1C | 16 | 7 | -2 | -2 | 15 | nt | nt | nt | nt | nt
O=C1c2ccccc2C(=O)N1CCSc1ccccc1 | 20 | 60* | 41 | 1 | 8 | 26 | 25 | 72* | 50 | 48
N/C(=N\OC(=O)/C=C/c1ccccc1Cl)c1cccnc1 | 24 | 49 | 52* | -5 | 27 | 9 | 5 | 20 | 10 | 36
Cc1ccc(-n2nc3ccc(NC(=O)C(C)C)cc3n2)cc1 | -376 | 76* | 80* | 2 | 39 | -15 | -1 | 40 | 5 | -3
SMILES | SENP8 block-1 | SENP6 inh | SENP7 inh | HSP90 inh | SENP8 block-2 | SENP8 conf | SENP6 conf | SENP7 conf | Casp3 select | Luc interf
O=C(COC(=O)c1cccc(NC(=O)c2ccco2)c1)c1ccc(Br)cc1 | 7 | 70* | 72* | -4 | 24 | 8 | 61* | 78* | 37 | 33
N/C(=N\OC(=O)c1cccs1)c1cccc(Br)c1 | 7 | 21 | 88* | 1 | 80* | 87* | 89* | 99* | 90* | 82*
CCN(CC)C(=O)COc1ccc2c(-c3ccc(OC)cc3)cc(=O)oc2c1 | -25 | 15 | -8 | -2 | -2 | nt | nt | nt | nt | nt
COc1ccc2cc3cc(C(=O)N(C)C4CCCCC4)oc3nc2c1 | -400 | 60* | 61* | 0 | 52* | 6 | 4 | 32 | 38 | -1
O=c1c2ccccc2oc2cc(C#CC3(O)CCCCC3)ccc12 | 11 | 98* | 99* | nt | 95* | 98* | 99* | 102* | 94* | 75*
COc1ncnc2sc(-c3ccccc3)cc12 | 3 | 93* | 99* | 0 | 97* | 96* | 95* | 100* | 95* | 92*
Cc1ccccc1NC(=O)c1cccc(S(=O)(=O)Oc2ccc([N+](=O)[O-])cc2)c1 | 6 | -8 | 97* | 0 | 9 | 4 | 2 | -1 | -1 | -2
COc1ccc(C(=O)Nc2nc3ccccc3c(=O)[nH]2)cc1 | 5 | 54* | 49 | 12 | 24 | 27 | 23 | 59* | 72* | 41
O=C(Nc1ccc2nsnc2c1)c1ccc2c(c1)OCO2 | -275 | 67* | 78* | -4 | 65* | 37 | 57* | 88* | 80* | 46

Screens as filed in PubChem.
